From PubChem BioAssay (Tox21)
Inconclusive results are not listed. Active and inactive are the calls of the source. Calls come from the whole dose curve; as a rule, active = well fitted cell-killing curve with a large enough effect in the repeat runs; inconclusive = weak or mixed curves; inactive = flat fitted curve, though single readings scatter.

Experiment: qHTS assay to identify small molecule antagonists of the estrogen receptor beta (ER-beta) signaling pathway - cell viability counter screen (AID 1259382); note: nearly all actives have a fitted effect of over 55% in size
Settings: ER-beta-UAS-bla HEK293T viability, CellTiter-Glo luminescence, 16 h; series mostly up to 92.4 µM
Excerpt: U.S. Tox21 Program National Center for Advancing Translational Sciences [NCATS] NIH Chemical Genomics Center [NCGC] U.S. Environmental Protection Agency [EPA] National Institutes of Environmental Health Sciences [NIEHS] National Toxicology Program [NTP] U.S. Food and Drug Administration [FDA] Tox21 Assay Overview: Estrogen receptor (ER), a nuclear hormone receptor, plays an important role in development, metabolic homeostasis and reproduction. Two subtypes of ER, ER-alpha and ER-beta, have similar expression patterns with some uniqueness in both types. Endocrine disrupting chemicals (EDCs) and their interactions with steroid hormone receptors like ER causes disruption of normal endocrine function. To identify the compounds that inhibit ER signaling, an ER-beta-UAS-bla GripTite cell line (Life Technologies, Madison, WI, USA) containing a beta-lactamase reporter gene under the control of an UAS response element was used to screen Tox21 10K compound library. The cytotoxicity of the Tox21 compound library against the ER-beta-bla cell line was tested in parallel by measuring the cell viability using CellTiter-Glo assay in the same wells.
Tox21 Assay Protocol Summary: ER-beta-UAS-bla HEK293T cells were dispensed at 2,000 cells/4 uL of assay medium containing 2% charcoal stripped FBS per well into black wall/clear-bottom 1536-well plates using a Multidrop Combi (ThermoFisher Scientific, Waltham, MA) dispenser. After the assay plates were incubated at a 37C and 5% CO2 for 6 hr, 23 nL of compounds dissolved in DMSO, positive controls or DMSO only was transferred to the assay plate by a Pintool station (Kalypsys, San Diego, CA), followed by addition of 1 uL (1nM as final concentration) of 17-beta-estradiol (E2) in assay medium using a Flying Reagent Dispenser (FRD, Aurora Discovery, San Diego, CA). The plates were incubated at 37C and 5% CO2 for 16 hr. Then 1 uL of LiveBLAzer B/G FRET substrate was added using a Flying Reagent Dispenser, the plates were incubated at room temperature for 2 hours, and fluorescence intensity was measured by an Envision plate reader (PerkinElmer, Shelton, CT). For cell viability readout that measures cytotoxicity, 4 uL/well of CellTiter-Glo reagent was added into the assay plates using a FRD. After 30 min incubation at room temperature, the luminescence intensity in the plates was measured using a ViewLux (PerkinElmer) plate reader.

| Structure (SMILES) | outcome |
| --- | --- |
| CN(C)C(=O)Cl | inactive |
| CC(C)CCCCCCOC(=O)c1ccccc1C(=O)OCCCCCCC(C)C | inactive |
| COc1nc(NC(C)C)nc(NC(C)C)n1 | inactive |
| C=CC(=O)OCCCCCC(C)C | inactive |
| COc1cc(-c2ccc(N)c(OC)c2)ccc1N | inactive |
| Oc1c(Br)cc(Br)cc1Br | inactive |
| CCSC(=O)N1CCCCCC1 | inactive |
| Cc1cccc(C)c1NC(=O)CN1CCCC1=O | inactive |
| CC(=O)C1CCOC1=O (stereo not given) | inactive |
| ClCCOCCCl | inactive |
| CCCCC(CC)C(=O)Cl (stereo not given) | inactive |
| Cc1ccc(N=C=O)cc1N=C=O | inactive |
| ClC(Cl)c1ccccc1 | inactive |
| O=C(O)C(Br)Br | inactive |
| C[C@]12CC[C@H](O)CC1=CC[C@@H]1[C@@H]2CC[C@]2(C)C(=O)CC[C@@H]12 | inactive |
| COP(=S)(OC)SCN1C(=O)c2ccccc2C1=O | inactive |
| OCCCCO | inactive |
| Nc1ncc([N+](=O)[O-])s1 | inactive |
| CCCCCCCCCCCCCCCCCC(=O)O | inactive |
| CSc1nnc(C(C)(C)C)c(=O)n1N | inactive |

| Structure (SMILES) | outcome |
| --- | --- |
| Clc1cnc(Oc2ccc(Oc3ncc(Cl)cc3Cl)cc2)c(Cl)c1 | inactive |
| O=P1(NCCCl)OCCCN1CCCl (stereo not given) | inactive |
| CC(C)c1cccc(C(C)C)c1O | inactive |
| CC12CC1(C)C(=O)N(c1cc(Cl)cc(Cl)c1)C2=O (stereo not given) | inactive |
| N#Cc1ccccn1 | inactive |
| CNC(=O)Oc1cccc2ccccc12 | inactive |
| Nc1cc(Cl)cc(Cl)c1 | inactive |
| O=[N+]([O-])c1cc([As](=O)(O)O)ccc1O | inactive |
| CCNc1nc(Cl)nc(NC(C)C)n1 | inactive |
| C=C(C)C(=O)OCC(CC)CCCC (stereo not given) | inactive |
| Nc1cccc(Cl)c1 | inactive |
| CN(C)C(=O)C(c1ccccc1)c1ccccc1 | inactive |
| C[C@H]1C(=O)O[C@@H]2CCN3CC=C(COC(=O)[C@](C)(O)[C@]1(C)O)[C@H]23 | inactive |
| Cl/C=C/Cl | inactive |
| O=S(=O)(O)OOS(=O)(=O)O | inactive |
| N#CN=C(N)N | inactive |
| O=C(O)c1cc(Oc2ccc(C(F)(F)F)cc2Cl)ccc1[N+](=O)[O-] | inactive |
| COP(=S)(OC)Oc1ccc(SC)c(C)c1 | inactive |
| O=C(O)C1C(C(=O)O)C2(Cl)C(Cl)=C(Cl)C1(Cl)C2(Cl)Cl (stereo not given) | inactive |
| Oc1ccc(Cl)cc1 | inactive |
